Compound activity deposited in PubChem BioAssay by several laboratories.
Only some compounds are listed: those with a hit (about 1.8% of all), similar ones and a draw of the others.
KLF5 inh – inhibitors of KLF5 expression; inhibition, % at 5 µM; AID 1700; DLD-1 KLF5 promoter-luciferase reporter, luminescence; actives 0.23% (n = 290,000);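 active means inhibition above a per-plate limit of that plate's mean compound inhibition plus 3 SD, cut at about 60% in these data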;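 further: 0% = DMSO wells and 100% = LY294002 at 200 µM; higher means less KLF5 promoter-driven luciferase light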
IEC-6 cytotox – kills IEC-6 intestinal cells in KLF5 counter-screen | actives 0.78% (n = 290,000) | inhibition, % at 5 µM | IEC-6 cytotoxicity, luminescence viability | AID 1825; in the data active means inhibition above about 22%;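 further: 0% = plate median of test compound wells and 100% = cytotoxic reference compound wells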
Ba/F3 V617F tox – reduce viability of Ba/F3 cells dependent on JAK2V617F | Ba/F3 EpoR-JAK2V617F viability, ATP luminescence | actives 1.1% (n = 220,000) | inhibition, % at 5.6 µM;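 active means inhibition above the campaign mean plus 3 SD over all tested compounds, cut at about 24% in these data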;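 further: cytokine-independent growth of Ba/F3 cells driven by EpoR plus mutant JAK2; 0% = DMSO-treated cells and 100% = JAK inhibitor I control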
APP transl inh – APP translation inhibition | SH-SY5Y APP 5'UTR-luciferase reporter, luminescence | inhibition, % at 2 µM | actives 0.82% (n = 190,000);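 active means inhibition above a set limit, derived from the sample mean plus 3 SD, cut at about 45% in these data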
BaF3 tox – reduces parental Ba/F3 cell viability, JAK2V617F counter-screen; CellTiter-Glo ATP luminescence; inhibition, % at 5.6 µM; actives 1.1% (n = 220,000); AID 1486;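 active means inhibition above a per-campaign cutoff, the mean inhibition of all tested compounds plus 3 SD, cut at about 27% in these data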;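 further: 0% = DMSO wells and 100% = JAK Inhibitor I control wells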
Active calls of the source: *; / = not tested or not shown.

SMILES	KLF5 inh	IEC-6 cytotox	Ba/F3 V617F tox	APP transl inh	BaF3 tox
COc1ccccc1/C=C/C(=O)c1cc(Br)ccc1OC(=O)c1ccco1	-11.7	7.5	2.6	-43.9	5.9
Cc1[nH]n(-c2ccccc2)c(=O)c1C=Nc1cccc2cccnc12	7.0	23.1*	-1.2	69.9*	5.0
Cc1ccc(N(CC(=O)NCC2CCCO2)C(=O)Cn2nnc(-c3cccs3)n2)cc1 (stereo not drawn)	1.9	-3.4	0.9	1.8	7.8
N#Cc1ccc(C(=O)Nn2cnnc2)cc1	-23.9	-4.4	/	/	/
c1ccc(-c2cn(-c3ccccc3)c3[n+]2CCS3)cc1	-7.7	-1.6	69.4*	-4.6	62.9*
CCCCCC(O)(c1ccccc1)C(CN1CCOCC1)c1ccccc1 (stereo not drawn)	-12.6	-4.1	/	/	/
CCOc1ccc(S(=O)(=O)n2cnc3cc(C)c(C)cc32)cc1	-26.0	8.1	39.8*	2.9	50.5*
CC(C)(C)c1ccc(C(=O)NCCOc2ccccc2)cc1	28.4	-8.2	/	/	/
COc1cccc(C(=O)Nc2ccc(F)cc2F)c1	-65.0	-2.3	4.1	-31.9	9.7
Cc1cc(C2=NNC(=NC3CC3)SC2)c(C)n1-c1ccccc1F	-16.0	6.5	-0.6	69.5*	4.1
COc1ccc(Nc2nc3cc(C)ccc3cc2C#N)c(OC)c1	0.3	-3.0	-3.4	92.1*	3.2
CCN(CC(=O)N1CCCC1)S(=O)(=O)c1cc(C)ccc1OC	-34.5	-2.5	/	/	/
Cc1ccccc1Cn1c(C(=O)OC(C)C)cc2c1ccn2C	-11.1	10.1	-0.3	-2.0	-0.2
O=C(CN(C(=O)CCC(=O)Nc1nccs1)c1ccc(F)cc1)NCc1ccccc1	-2.3	-8.8	/	/	/
CCN(Cc1cccc(F)c1)C(=O)c1ccc2ccccc2n1	-25.4	-0.2	/	/	/
Cc1sc2nc(CN(Cc3cccs3)C(=O)C3CC3)[nH]c(=O)c2c1C	-25.1	-6.7	11.4	11.4	86.1*
Cc1[nH]n(C2=NCCS2)c(=O)c1N=Nc1cccc(C(F)(F)F)c1	-26.6	-8.5	-0.4	53.1*	7.2
CN1c2ccccc2N(C)C1c1ccc2c(c1)OCO2	-42.8	2.5	70.7*	-23.8	60.6*
COc1cccc(/C=N/Nc2nc(Nc3ccccc3)nc(-n3nc(C)cc3C)n2)c1O	11.9	12.0	0.7	79.1*	6.2
CCc1n(CC(O)COCC2CC=CCC2)c2ccccc2[n+]1C (stereo not drawn)	-27.3	-0.5	25.6*	-2.5	35.0*
CC(C)COc1ccc(CNC(=S)Nc2ccccc2)cc1Cl	-41.0	4.4	/	/	/
CC12CN(NC(=O)c3ccccc3F)C3(C#N)CC1CCC23C (stereo not drawn)	-3.8	3.5	4.6	-6.7	90.0*
CCN1/C(=C/c2cc[n+](CCCS(=O)(=O)[O-])c3ccccc23)Sc2ccccc21	-8.9	-0.8	3.7	-12.0	4.4
Cc1ccc(C)c(S(=O)(=O)N2CCNCC2)c1	-22.2	-1.3	-0.6	-5.7	7.6
CC[n+]1cccc(-c2nc3ccccc3s2)c1	-7.0	3.8	33.7*	-5.7	44.0*
SMILES	KLF5 inh	IEC-6 cytotox	Ba/F3 V617F tox	APP transl inh	BaF3 tox
CCc1n(CC(O)COC2CCCCC2)c2ccccc2[n+]1C (stereo not drawn)	-9.1	-2.4	24.3*	-4.4	57.0*
COC(=O)C1CN(S(=O)(=O)c2cc(OC)ccc2OC)CCS1 (stereo not drawn)	-8.8	3.1	/	/	/
Cc1ccc(NC(=O)C2(c3ccc([N+](=O)[O-])cc3)CCCC2)cc1	-4.0	-0.6	2.4	-0.5	49.7*
Cc1nc2ccc(NC(=O)c3cc(S(=O)(=O)N(C)c4ccccc4)ccc3Cl)cc2s1	-29.6	3.9	43.4*	11.2	48.8*
COc1cccc(C(=O)Oc2c(Br)cc(Br)cc2/C=N/NC(=O)c2cc(C)[nH]n2)c1	50.7	40.8*	5.2	45.3*	7.8
CC(C)Oc1ccc(CCN=C(N)N=C(N)N)cc1Cl	12.5	0.7	5.5	-12.2	35.8*
Cc1nc2c(-c3ccccc3)c(C)nn2c(C)c1CCC(=O)O	1.8	2.9	0.1	-1.7	3.9
CCOC(=O)c1cc2c(ccn2C)n1CC(=O)N(Cc1ccccc1)c1ccc(F)cc1	4.9	-7.7	-0.4	-0.3	8.9
C/C(=N\NC(=O)c1cc(-c2cccs2)nc2ccccc12)c1ccccn1	-0.7	2.0	3.5	71.2*	7.1
O=C(N/N=C/c1ccco1)c1cc(=O)[nH]c2ccccc12	-17.9	-11.9	2.3	-7.1	9.9
COC(=O)Nc1ccc(S(=O)(=O)N2CCCCC2C(=O)O)cc1 (stereo not drawn)	-17.2	0.6	-3.0	2.6	4.6
N#CC1=C(SCC(=O)c2ccc(Br)cc2)NC2=C(C(=O)CCC2)C1c1ccco1 (stereo not drawn)	-7.6	2.6	1.2	67.1*	2.2
